From PubChem BioAssay (Tox21) come the findings set out here.

Records with an inconclusive call do not appear. Values without a mark were called inactive. The call rests on the fitted dose curve; in most records, active means well fitted activation curve with a large enough effect in the signal ratio in the repeat runs (not every such curve was filed as active); inconclusive means weak or mixed curves; inactive means flat fitted curve, though single readings scatter; the % refers to the signal ratio.
On the % scale 0 is the no-effect control and ±100 the full control effect.

The nature of this assay: qHTS assay to identify small molecule agonists of H2AX (AID 1224845). The conditions noted are these: CHO-K1 phospho-H2AX Ser139 HTRF, 3 h; series mostly up to 154 µM; activation (H2AX phosphorylation): at the top concentration. Put shortly:
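Phospho-H2AX Ser139 measured by HTRF (ex 320 nm; em 665 and 620 nm) after 24 hr antibody incubation. Compounds, 15 concentrations, 0.76% DMSO, were applied to CHO-K1 cells for 3hr at 37C before lysis.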
In general terms: qHTS replaces the single test concentration by a dilution series.
Consider `COC(C)(C)OC`, for which the “activation (H2AX phosphorylation)” value is 0.0214%.

With `CC(C)(C)C(O)/C=C/c1ccc2c(c1)OCO2` (stereo not drawn), the “activation (H2AX phosphorylation)” value was -2.27% [at 70.9 µM].

Consider `CCCCCCCCCCCCCOC(=O)CCSCCC(=O)OCCCCCCCCCCCCC`, for which the activation (H2AX phosphorylation) was 0.898% [at 31.6 µM].

For `O=C(O)CN1C(=O)c2cccc3cccc(c23)C1=O`, the “activation (H2AX phosphorylation)” value was -4.01% [at 70.9 µM].

Consider `CCCCCC`, for which the “activation (H2AX phosphorylation)” value was 1.9%.

Consider `COC(OC)OC`, for which the “activation (H2AX phosphorylation)” value was 1.76%.

For `CC1=C2[C@@H]([C@H](C)CC[C@H]2/C=C(\C)C(=O)O)[C@H](O)C1`, the “activation (H2AX phosphorylation)” value is 0.294%.

`Cc1ccc(NC(=O)N(C)C)cc1NC(=O)N(C)C`: the “activation (H2AX phosphorylation)” value was -0.428%.

On to `CNC1CCCN(c2c(F)cc3c(=O)c(C(=O)O)cn(C4CC4)c3c2OC)C1` (stereo not drawn), for which the “activation (H2AX phosphorylation)” value was 0.412% [at 70.9 µM].

Turning to `COc1ccc(-n2nc(C(F)F)cc2-c2ccc(S(C)=O)cc2)cc1` (stereo not drawn), the “activation (H2AX phosphorylation)” value was -1.44%.

In the case of `Cc1oc(=O)oc1COC(=O)[C@@H]1N2C(=O)[C@@H](NC(=O)[C@H](N)c3ccccc3)[C@H]2SC1(C)C`, the “activation (H2AX phosphorylation)” value was 1.17% [at 70.9 µM].

On to `CNCc1ccc(NC(=O)c2c[nH]c3c2C(=O)CCC3)cc1`, for which the “activation (H2AX phosphorylation)” value is 0.133%.

With `NC(=O)c1ccccc1[N+](=O)[O-]`, the “activation (H2AX phosphorylation)” value was -2.19%.

As for `CN=C(N)NC(=O)Nc1c(C)cccc1C`, the “activation (H2AX phosphorylation)” value is 1.83% [at 70.9 µM].

Turning to `CC(=O)Oc1cccc(O)c1`, the “activation (H2AX phosphorylation)” value was 1.46% [at 70.9 µM].

On to `N[C@@H](Cc1cc(I)c(O)c(I)c1)C(=O)O`, for which the “activation (H2AX phosphorylation)” value was 1.04% [at 70.9 µM].

Consider `CCC1CCC(CCC(=O)O)C1` (stereo not drawn), for which the “activation (H2AX phosphorylation)” value was -1.84%.

On to `CCOc1ncc(F)c(=O)[nH]1`, for which the “activation (H2AX phosphorylation)” value was -0.409% [at 70.9 µM].

As to `CC(C)CC(O)CC(C)C`, the “activation (H2AX phosphorylation)” value was -5.6%.

Turning to `C=Cc1ccc(OC(C)=O)cc1`, the “activation (H2AX phosphorylation)” value was 6.91%.

In the case of `CC(C)c1ccc(C#N)cc1`, the “activation (H2AX phosphorylation)” value is -0.678%.

With `SCCc1cnccn1`, the “activation (H2AX phosphorylation)” value was 5.02%.

In the case of `CCCCCCC(O)CCCCCCCCCCC(=O)OC` (stereo not drawn), the “activation (H2AX phosphorylation)” value was -4.05%.

Take `CCCCC(CC)COS(=O)(=O)O` (stereo not drawn): the “activation (H2AX phosphorylation)” value was -0.0969%.

`Nc1ccn([C@H]2CS[C@@H](CO)O2)c(=O)n1`: the “activation (H2AX phosphorylation)” value was 0.255%.

As to `Cc1ccc(Nc2c(F)cccc2Cl)c(CC(=O)O)c1`, the “activation (H2AX phosphorylation)” value is 1.9% [at 70.9 µM].

For the molecule `CCCCCCCCCCCCCC(=O)OCC(O)CO` (stereo not drawn), the “activation (H2AX phosphorylation)” value is -2.91%.

On to `COc1ccc(/C=C/C(=O)c2ccc(OC)cc2OC)cc1`, for which the “activation (H2AX phosphorylation)” value was -3.6% [at 70.9 µM].

With `O=C(O)c1ccc(O)cc1O`, the “activation (H2AX phosphorylation)” value is 0.46%.

As to `CCOC(=O)c1ccc(NC(=O)CN2CCCCC2)cc1`, the “activation (H2AX phosphorylation)” value is -0.0769% [at 70.9 µM].

For the molecule `ClC1=C(Cl)C1(Cl)Cl`, the “activation (H2AX phosphorylation)” value was -2.45%.

For `CC(C)(C)CCCCCCOC(=O)c1ccccc1C(=O)OCCCCCCC(C)(C)C`, the “activation (H2AX phosphorylation)” value is -0.279%.

`CCNc1nc(N)nc(Cl)n1`: the “activation (H2AX phosphorylation)” value was 0.716%.

With `C1=CCC2CC=CC2C1` (stereo not drawn), the “activation (H2AX phosphorylation)” value is 0.282%.

For `O=C(NS(=O)(=O)/C=C/c1ccccc1)c1ccc(F)cc1Cl`, the “activation (H2AX phosphorylation)” value is -3.28%.

For the molecule `CS(=O)(=O)c1ccc([C@@H](C[C@H]2CCC(=O)C2)C(=O)Nc2cnccn2)cc1Cl`, the “activation (H2AX phosphorylation)” value was -1.29%.

Regarding `O=[N+]([O-])c1ccc2ncccc2c1`, the “activation (H2AX phosphorylation)” value was -0.566%.

On to `COC1CCC=CO1` (stereo not drawn), for which the “activation (H2AX phosphorylation)” value is 2.4%.
